Article PMC5540273 (PLoS ONE, 2017)

Experiments:
Details in all cases: concentration: 1 μM, replicates: in singlicate; n = 1
CHEK2 = test system: CHEK2
CIT = test system: CIT
CLK1 = test system: CLK1
CLK2 = test system: CLK2
CLK3 = test system: CLK3
CLK4 = test system: CLK4
CSF1R-autoinhibited = test system: CSF1R-autoinhibited
CSF1R = test system: CSF1R
CSK = test system: CSK
CSNK1A1L = test system: CSNK1A1L
CSNK1A1 = test system: CSNK1A1
CSNK1D = test system: CSNK1D
CSNK1E = test system: CSNK1E
CSNK1G1 = test system: CSNK1G1
CSNK1G2 = test system: CSNK1G2
CSNK1G3 = test system: CSNK1G3
CSNK2A1 = test system: CSNK2A1
CSNK2A2 = test system: CSNK2A2
CTK = test system: T1, CTK
T1 construct: gene MATK

DAPK1 = test system: DAPK1
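Further: KINOMEscan kinase panel screen.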

SMILES | %Inh (CHEK2) [%] | %Inh (CIT) [%] | %Inh (CLK1) [%] | %Inh (CLK2) [%] | %Inh (CLK3) [%] | %Inh (CLK4) [%] | %Inh (CSF1R-autoinhibited) [%] | %Inh (CSF1R) [%] | %Inh (CSK) [%] | %Inh (CSNK1A1L) [%] | %Inh (CSNK1A1) [%] | %Inh (CSNK1D) [%] | %Inh (CSNK1E) [%] | %Inh (CSNK1G1) [%] | %Inh (CSNK1G2) [%] | %Inh (CSNK1G3) [%] | %Inh (CSNK2A1) [%] | %Inh (CSNK2A2) [%] | %Inh (CTK) [%] | %Inh (DAPK1) [%]
Cc1csc(-c2nc(Nc3ccncc3)c3ccccc3n2)n1 [GW869640] | 15 | 61 | 15 | 19 | 35 | 8 | 28 | 0 | 3 | 10 | 28 | 46 | 41 | 0 | 9 | 0 | 28 | 26 | 36 | 22
NC(=O)c1nnc2ccccc2c1N | 16 | 7 | 51 | 17 | 1 | 1 | 0 | 14 | 0 | 38 | 66 | 49 | 37 | 9 | 0 | 43 | 11 | 24 | 0 | 2
CCn1c(-c2cccnc2O)nc2cnccc21 [SB-736715] | 0 | 0 | 10 | 0 | 0 | 0 | 2 | 0 | 0 | 84 | 16 | 0 | 0 | 0 | 0 | 0 | 0 | 0 | 3 | 0
O=C(Nc1n[nH]c2cc(-c3cccc(F)c3F)ccc12)C1CC1 [SB-733894] | 0 | 6 | 0 | 13 | 0 | 0 | 0 | 7 | 0 | 0 | 16 | 17 | 0 | 0 | 4 | 0 | 0 | 29 | 56 | 20
COc1cc2ncn(-c3cc(OCC4CCCO4)c(C(N)=O)s3)c2cc1OC (stereo not shown) [GSK204607] | 20 | 12 | 22 | 0 | 10 | 18 | 3 | 5 | 0 | 0 | 0 | 8 | 17 | 1 | 0 | 26 | 8 | 9 | 0 | 29
CC1=C(C(=O)Nc2cc3cn[nH]c3cc2F)C(c2ccc(C(F)(F)F)cc2)CC(=O)N1 (stereo not shown) [GSK429286] | 0 | 5 | 14 | 0 | 37 | 0 | 0 | 7 | 0 | 7 | 0 | 10 | 25 | 7 | 0 | 12 | 18 | 0 | 0 | 9
CC(C)(C)c1ccc(C(=O)Nc2cn3cc(Cl)ccc3n2)cc1 | 2 | 27 | 75 | 29 | 2 | 75 | 14 | 1 | 0 | 0 | 19 | 67 | 59 | 0 | 16 | 0 | 0 | 0 | 0 | 20
Cc1cc(-c2ccc3c(c2)CC[C@@H](N[C@@H](C)c2ccccc2)C3)cnc1N.Cl [GW412617] | 6 | 24 | 13 | 0 | 0 | 10 | 0 | 27 | 0 | 21 | 6 | 35 | 12 | 11 | 0 | 8 | 2 | 10 | 13 | 10
COC(=O)c1c(-c2ccccc2)c2cc(OC)ccc2c(=O)n1Cc1ccccc1 | 15 | 6 | 0 | 4 | 0 | 5 | 20 | 51 | 0 | 4 | 9 | 0 | 0 | 8 | 0 | 0 | 0 | 27 | 26 | 37
COc1ccc(C2=C(Nc3cccc(C(=O)O)c3)C(=O)NC2=O)cc1 [SB-390765] | 0 | 0 | 11 | 3 | 8 | 4 | 26 | 18 | 12 | 11 | 15 | 14 | 0 | 11 | 0 | 3 | 18 | 10 | 43 | 5
Fc1cc(Cl)ccc1Nc1ccnc2cc(I)ccc12 [GW551191] | 0 | 37 | 27 | 0 | 5 | 5 | 0 | 0 | 0 | 0 | 0 | 5 | 35 | 4 | 0 | 20 | 0 | 0 | 0 | 19
